Screening data (PubChem BioAssay)
hcGAS inh – Primary biochemical luminescence assay for human cyclic GMP-AMP synthase inhibitors. actives 0.081% (n = 290,000). recombinant h-cGAS, ATP depletion, Kinase-Glo luminescence. inhibition, % at 12.5 µM
NPYLR7 agonist – agonists of mosquito NPYLR7 receptor, primary screen, cell-based, Aedes aegypti, calcium fluorescence, mosquito biting behavior | HEK293T NPYLR7/Galpha15, GCaMP6s calcium fluorescence | activation, % at 10 µM | actives 0.15% (n = 270,000) | AID 1259423, 2018; in the data active = activation above about 40%
mcGAS lum – cyclic GMP-AMP synthase inhibitors, mouse, primary biochemical chemiluminescence. Q8C6L5. recombinant cGAS, Kinase-Glo ATP depletion luminescence. inhibition, % at 12.5 µM. actives 0.15% (n = 160,000)
Target sequence (Q8C6L5 whole entry, looked up): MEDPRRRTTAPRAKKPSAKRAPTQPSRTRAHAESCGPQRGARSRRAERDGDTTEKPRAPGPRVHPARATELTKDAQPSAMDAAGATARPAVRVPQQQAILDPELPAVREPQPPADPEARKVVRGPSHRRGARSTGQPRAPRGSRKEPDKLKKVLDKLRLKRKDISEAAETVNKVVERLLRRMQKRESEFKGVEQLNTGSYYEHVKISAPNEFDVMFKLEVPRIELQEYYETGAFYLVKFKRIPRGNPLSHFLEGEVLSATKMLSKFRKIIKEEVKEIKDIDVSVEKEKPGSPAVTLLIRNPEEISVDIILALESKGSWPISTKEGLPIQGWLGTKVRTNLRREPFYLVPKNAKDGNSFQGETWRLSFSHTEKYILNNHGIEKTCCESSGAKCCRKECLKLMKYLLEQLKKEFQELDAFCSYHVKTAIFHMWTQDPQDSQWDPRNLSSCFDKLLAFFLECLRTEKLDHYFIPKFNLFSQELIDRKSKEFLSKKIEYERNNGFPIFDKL
A number is an active result; i = inactive; nt = not tested or not shown; + = active, no number; ! = a repeat was not active. A selection: hits, their analogues and other compounds. The true share with any hit is near 0.24%. Rule as the data show it, unless noted: active = inhibition above about 40%; inactive = the rest.

SMILES	hcGAS inh	NPYLR7 agonist	mcGAS lum
O=C(C1=NN(c2ccccc2)C2C(=O)N(c3ccccc3)C(=O)C12)c1ccccc1 (stereo not given)	i	65	i
COCCN(Cc1cc(NC(=O)C(C)C)ccc1N(C)C)C(=O)Nc1cccc(F)c1	i	i	i
Cc1ccnc(SCc2cc(=O)c(OC(=O)COc3ccccc3C)co2)n1	i	i	i
Clc1ccc2c(NCCN3CCOCC3)nc(Cc3ccccc3)nc2c1	i	i	i
CS(=O)(=O)NC1CCCN(C(=O)Nc2cccc(COCc3ccco3)c2)C1 (stereo not given)	i	i	nt
CCN1C(=O)C2(SCCN2C(=O)C2CC2)c2cc(F)ccc21 (stereo not given)	i	i	i
O=C(c1ccc(-c2cccc(C(F)(F)F)c2)o1)N1CCN(S(=O)(=O)c2ccccc2F)CC1	i	i	nt
O=c1oc2c(O)c(O)cc3c(=O)oc4c(O)c(O)cc1c4c23	43.2	i	nt
CCc1cc(N(C)Cc2ccccc2)nc(SCc2ccc(C(=O)NC(C)C)cc2)n1	i	i	i
CN(Cc1ccc(Br)cc1)C(=O)CCl	i	i	42
CC1(C)CC(c2[nH]cnc2-c2ccccc2)CCO1 (stereo not given)	i	58	nt
N#CC1C(=N)SC(=N)C(C#N)C1c1ccc(Cl)cc1Cl (stereo not given)	i	164	nt
O=C(NCc1ccncc1)N1CCc2ccc(Br)cc21	i	i	nt
COc1cc(-c2ccccc2)c2ccccc2n1	i	i	nt
Cc1cc(N)c2ccccc2[n+]1CCCCCCCCCC[n+]1c(C)cc(N)c2ccccc21	90.9!	i	i
N#Cc1c(N)oc(-c2ccccc2)c1-c1ccccc1	49.5	i	i
CCOC(=O)c1sc(N)c(C(N)=O)c1C	i	i	nt
O=C1c2cccc3c(Nc4ccccc4)ccc(c23)C(=O)N1c1ccccc1	i	53	i
N#CC1C(=N)SC(=N)C(C#N)C1c1cccc(Cl)c1 (stereo not given)	i	i	i
COc1cccc(-c2cc(C(=O)N(CCC(=O)NCCC3CCCN3C)CC(C)C)no2)c1 (stereo not given)	+	i	nt
COc1cc(C2Nc3ccccc3-c3nnc(SC)nc3O2)cc(Br)c1OC (stereo not given)	i	i	i
CCCc1[nH]n(-c2ccc(Cl)cc2)c(=O)c1/C=C1\NC(=O)N(Cc2ccc(C)cc2)C1=O	i	45.1	i
CCn1cc(C(=O)O)c(=O)c2cc(F)c(N3CCNCC3)cc21	i	i	i
Cc1[nH]cnc1CN(C)Cc1cn[nH]c1-c1ccccc1	i	nt	nt
N#Cc1ccccc1NC(=O)c1n[nH]c([N+](=O)[O-])c1Br	43.9	i	nt
SMILES	hcGAS inh	NPYLR7 agonist	mcGAS lum
Cc1cccc(Oc2nc3ccccn3c(=O)c2/C=C(\C#N)c2nc3ccccc3s2)c1	i	89	i
CC1Cc2ccccc2N1Cc1cccc(C(N)=O)c1 (stereo not given)	i	i	nt
C=CCNC(=O)c1ccccc1N1CCC(NC(=O)OC)CC1	i	i	i
Cc1nccn1CC(C)CNC(=O)N1CCC(C(C)C)CC1 (stereo not given)	i	i	67.5
COc1ccc2c(c1OC)C(=O)OC2CC(=O)c1ccc([N+](=O)[O-])cc1 (stereo not given)	i	i	57.5
CC(C)COc1nc(-c2ccc(C(F)(F)F)cc2)n(-c2cccc(NC(=O)c3ccc([N+](=O)[O-])cc3)c2)n1	i	i	i
COCCN(Cc1csc(COc2cccc3ccccc23)n1)C(=O)c1ccccc1F	i	nt	i
N#CCSc1sc2c(O)cc(=O)[nH]c2c1C#N	i	i	60
CCC(C)(C)C1CCC2(CC1)NC(=O)N(CC(=O)c1ccccc1)C2=O (stereo not given)	i	i	nt
CC(Oc1cccc(Cl)c1)C(=O)N1CCOC(Cc2ccccc2)C1 (stereo not given)	i	i	i
O=C(c1ncoc1C1CC1)N1CCC2(CCCN(CC3CCC3)C2=O)C1 (stereo not given)	i	i	nt
COC(=O)/C(C#N)=C/c1c(Oc2ccc(C)cc2)nc2ccccn2c1=O	i	i	i
CCCS(=O)(=O)N1CCN(c2nc(-c3ccccc3)nc(C)c2Cc2ccc(C)cc2)CC1	i	i	i
OC=c1ccc2cccc3nc(C(F)(F)F)nc1c23	i	76.8	nt
COc1cn2c(cc1=O)C(=O)N(CCNC(=O)c1ccc(C(C)(C)C)cc1)CC2	i	i	nt
COc1ccc(C2=NN(c3nc(-c4ccccc4)c4ccccc4n3)C(c3ccccc3)C2)cc1 (stereo not given)	i	i	i
CCC(=O)c1ccc(OCC(=O)NNC(=O)c2cccc(S(=O)(=O)N(C)C)c2)cc1	i	i	nt
COc1ccc([N+](=O)[O-])cc1NC(=O)C1CCCC1	i	i	i
CN(C)CCN(Cc1cc(N)ccc1N(C)C)C(=O)CC(C)(C)C	i	i	nt
COc1cccc(Cc2nsc(N3CCC(C(=O)N4CCN(c5ccccc5OC)CC4)CC3)n2)c1	i	i	i
C=CCNC(=O)c1ccccc1N1CCC(NC(=O)COC)CC1	i	i	54.5
COc1ccccc1NC(=O)N1CCSC1c1cccc(Oc2ccccc2)c1 (stereo not given)	i	i	i
O=C(CCl)Nc1cc([N+](=O)[O-])ccc1Nc1ccc(F)cc1	i	i	57.5
COc1cccc(N2C(=O)NC(=O)/C(=C/c3cn(C(C)=O)c4ccccc34)C2=O)c1	i	i	i
FC(F)(F)c1cc(-c2ccccc2)nc2ncnn12	i	i	i
SMILES	hcGAS inh	NPYLR7 agonist	mcGAS lum
COc1ccc(C)cc1NC(=O)Cn1cnc2cc(Cl)ccc2c1=O	i	i	nt
O=[N+]([O-])c1cc(S(=O)(=O)C(F)(F)F)ccc1Sc1nnnn1-c1ccccc1	i	i	i
CC(C)NC(=O)C(C)S(=O)(=O)Cc1ccccc1F (stereo not given)	i	i	nt
COC(=O)c1cc(-c2ccccc2)sc1NC(=O)CCCl	i	i	i
Cc1cc(C)nc(SCc2cc(=O)n3[nH]c(C)c(-c4ccccc4)c3n2)n1	i	i	nt
Cc1cc(-c2ccccc2)cc2c3ccccc3c3ccccc3[n+]12	41.1	i	i
COc1ccc(C)cc1-n1c(Cn2ccnc2)nnc1SCC(=O)O	i	i	nt
Cn1cnc(-c2ccc(F)cc2)cc1=O	i	i	i
CCc1ccc(CCn2cnc(C#N)n2)cc1	i	i	nt
COc1ccccc1C=C1SC(=S)N(Cc2ccco2)C1=O	i	i	nt
Cc1nnc(SCc2ccc(C(=O)N3CCN(c4ccccc4F)CC3)cc2)n1-c1cccc(Cl)c1	i	i	i
CC(C)(C)c1cnc(CSc2cnc(NC(=O)C3CCNCC3)s2)o1	i	60	i
O=C(NCC1CCCO1)c1ccc(-c2ccc(F)cc2)o1 (stereo not given)	i	i	i
COc1cc(C=C2C(=O)N(C)C(=O)N(C)C2=O)cc(I)c1O	i	i	i
O=C(CCl)Nc1nc2ccc([N+](=O)[O-])cc2s1	i	i	i
